{
  "source": "PubChem BioAssay (Tox21)",
  "note": "Inconclusive results are not listed. Where a call stands in place of a potency, no number is given. A number with no mark means an inactive call. The source made the active and inactive calls. The call rests on the fitted dose curve; in most records, active means well fitted activation curve with a large enough effect in the repeat runs; inconclusive means weak or mixed curves; inactive means flat fitted curve, though single readings scatter.",
  "data": [
    {"assay": "A CellTox Green Cytotoxicity Assay to monitor cytotoxicity in HEK293 cells - 16 hour (AID 1224888); further: nearly all actives have a fitted effect of over 35% in size", "conditions": "CellTox Green fluorescence; series mostly up to 76.8 µM", "excerpt": "National Center for Advancing Translational Sciences [NCATS]\nNIH Chemical Genomics Center [NCGC]\nU.S. Environmental Protection Agency [EPA]\nNational Institutes of Environmental Health Sciences [NIEHS]\nNational Toxicology Program [NTP]\nCell-based models are critical for drug discovery. Determining the natural cytotoxic effects resulting from test compounds is an essential research activity. A CellTox Green Cytotoxicity Assay to monitor cytotoxicity in real time of continues cell culture during 40 hours of the compound treatment was used to screen Tox21 10K library compounds in Hek293 cells. CellTox Green Cytotoxicity Assay is a nonlytic, homogeneous, biofluorescent method to measure cytotoxicity in cell culture after experimental manipulation. The assay system uses a proprietary asymmetric cyanine dye that is excluded from viable cells but preferentially stains the dead cell's DNA. […] Viable cells produce no appreciable increases in fluorescence. Therefore, the fluorescence signal produced by the binding interaction with dead cell DNA is proportional to cytotoxicity.\nThe mixture of Hek293 cell suspension and reagents were dispensed at 600cells/6 ul/well in 1536-well tissue culture treated black solid bottom plates using a Multidrop dispenser. After the assay plates were incubated at a 37 C/5% CO2 incubator for 5 hours, 23 nL of compounds dissolved in DMSO, positive and negative controls was transferred to the assay plate by a pintool work station. The plates were incubated at 37 C for 40 hours. The fluorescence intensity were measured at 0h, 8h, 16h, 24h, 32h and 40h time points using ViewLux plate reader during compound treatment.", "values": [
      {"smiles": "O=C(O)c1ccc(OCCN2CCCCC2)cc1", "Potency": "inactive"},
      {"smiles": "N#CCCOCCOCCC#N", "Potency": "inactive"},
      {"smiles": "CC(C)COC(=O)CCCCC(=O)OCC(C)C", "Potency": "inactive"},
      {"smiles": "C[Si]1(C)N[Si](C)(C)N[Si](C)(C)N1", "Potency": "inactive"},
      {"smiles": "NS(=O)(=O)c1cc2c(cc1Cl)NC(CC1CCCC1)NS2(=O)=O", "note": "(stereo not given)", "Potency": "inactive"},
      {"smiles": "C[C@@H]1C[C@H]2[C@@H]3C[C@H](F)C4=CC(=O)C=C[C@]4(C)[C@@]3(F)[C@@H](O)C[C@]2(C)[C@@]1(O)C(=O)CO", "Potency": "inactive"},
      {"smiles": "Cc1cccc(Nc2ccncc2S(=O)(=O)NC(=O)NC(C)C)c1", "Potency": "inactive"},
      {"smiles": "CCCCCCCCC(=O)OCC", "Potency": "inactive"},
      {"smiles": "CCOC(=O)C(=O)c1csc(NC=O)n1", "Potency": "inactive"},
      {"smiles": "CCCCCCCCCCC", "Potency": "inactive"},
      {"smiles": "Cc1cc(C)cc([N+](=O)[O-])c1", "Potency": "inactive"},
      {"smiles": "CC(=O)OC(C)(C)Cc1ccccc1", "Potency": "inactive"},
      {"smiles": "C1CCN2C[C@@H]3C[C@@H](CN4CCCC[C@@H]34)[C@H]2C1", "Potency": "inactive"},
      {"smiles": "CNC(=O)C(c1ccccc1)c1ccccc1", "Potency": "inactive"},
      {"smiles": "CC1=CC[C@H](CC=O)C1(C)C", "Potency": "inactive"},
      {"smiles": "CN=C(NC#N)NCCSCc1csc(N=C(N)N)n1", "Potency": "inactive"},
      {"smiles": "C=C(C)[C@@H]1CC[C@@H](C)C[C@@H]1O", "Potency": "inactive"},
      {"smiles": "CCC(C)(C)C1CCC(=O)CC1", "Potency": "inactive"},
      {"smiles": "C=CCOc1cc(Cl)ccc1C(=O)NCCN(CC)CC", "Potency": "inactive"},
      {"smiles": "CC(=O)N1CCN(c2ccc(O)cc2)CC1", "Potency": "inactive"},
      {"smiles": "Nc1c(NC/C=C\\COc2cc(CN3CCCCC3)ccn2)c(=O)c1=O", "activity change": "3.09% [at 15.8 µM, hits give high values]"},
      {"smiles": "CC(C)CCCC(C)CC=O", "note": "(stereo not given)", "Potency": "inactive"},
      {"smiles": "COc1cccc2sc(N)nc12", "Potency": "inactive"},
      {"smiles": "NS(=O)(=O)c1cc2c(cc1Cl)NC(C(Cl)Cl)NS2(=O)=O", "note": "(stereo not given)", "Potency": "inactive"},
      {"smiles": "Cc1ccc(S(=O)(=O)NC(=O)NC2CCCCCCC2)cc1", "Potency": "inactive"},
      {"smiles": "Cc1ccccc1N1CCN(CCc2nnc3n2CCCC3)CC1", "Potency": "inactive"},
      {"smiles": "CCCCC[Si](OCC)(OCC)OCC", "Potency": "inactive"},
      {"smiles": "FC(F)(F)c1ccc(Cl)cc1Cl", "Potency": "inactive"},
      {"smiles": "CC(C)(C)c1ccc(C=O)cc1", "Potency": "inactive"},
      {"smiles": "C[CH2][Ge]([Cl])([CH2]C)[CH2]C", "Potency": "inactive"},
      {"smiles": "CCOC(=O)CCCCCCCCC(=O)OCC", "Potency": "inactive"},
      {"smiles": "C=CCOc1c(Br)cc(C(C)(C)c2cc(Br)c(OCC=C)c(Br)c2)cc1Br", "Potency": "inactive"},
      {"smiles": "Nc1ccnc(=O)[nH]1", "Potency": "inactive"},
      {"smiles": "C=C[C@@H](C)CCC=C(C)C", "Potency": "inactive"},
      {"smiles": "CCOC(=O)CC(CC(=O)OCC)(OC(C)=O)C(=O)OCC", "Potency": "inactive"},
      {"smiles": "COC(OC)C(C)c1ccccc1", "note": "(stereo not given)", "Potency": "inactive"},
      {"smiles": "C=CCOC(=O)c1ccc(C(=O)OCC=C)c(C(=O)OCC=C)c1", "Potency": "inactive"},
      {"smiles": "Cc1oc(=O)oc1CN1CCN(c2cc3c(cc2F)c(=O)c(C(=O)O)c2n3C(C)S2)CC1", "note": "(stereo not given)", "Potency": "inactive"},
      {"smiles": "C=CCOCC(CO)(COCC=C)COCC=C", "Potency": "inactive"},
      {"smiles": "O=C(Oc1ccccc1C(=O)O)c1ccccc1O", "Potency": "inactive"}
    ]}
  ]
}
